Data on 40 compounds can be found in PubChem BioAssay (Tox21).

Inconclusive results are not listed. Entries that show only a call come without a potency. The source made the active and inactive calls. Calls follow the shape of the dose curve; as a rule, active = well fitted inhibition curve with a large enough effect in the signal ratio in the repeat runs (not every such curve was filed as active); inconclusive = weak or mixed curves, or effect the other way; inactive = flat fitted curve, though single readings scatter; the % refers to the signal ratio.
Potency is read from the fitted curve at half-maximal effect.

A short description of the experiment: cAMP Responsive Elements (CRE) small molecule antagonists, cell-based qHTS assay (AID 1963591). The conditions noted are these: CRE-bla HEK293T, beta-lactamase FRET ratio; series mostly up to 92.4 µM. The text has this: U.S. Tox21 Program National Center for Advancing Translational Sciences [NCATS] Division of Preclinical Innovation [DPI] U.S. Environmental Protection Agency [EPA] National Institutes of Environmental Health Sciences [NIEHS] National Toxicology Program [NTP] U.S. Food and Drug Administration [FDA] Tox21 Assay Overview: CREB (cyclic-AMP Responsive Element Binding Protein) is a cellular transcription factor. It binds to certain DNA sequences called cAMP Responsive Elements (CRE) and regulates the transcription of the genes. […] This cell line can be used to find agonists/antagonists of the cyclic AMP signaling pathway. The activation of the report gene under culture conditions can be detected by fluorescence intensity. This cell line has been used to screen the Tox21 10K compound library to […].
Tox21 Assay Protocol Summary: CRE-bla Hek 293T cells were suspended in assay medium (DMEM containing 10% dialyzed FBS, 0.1 mM NEAA, 1 mM sodium pyruvate and 25 mM HEPES) and dispensed at 2,000 cells/4 uL /well into 1536-well black wall/clear bottom plates using a Multidrop Combi (ThermoFisher Scientific, Waltham, MA) dispenser. After the assay plates were incubated at 37 C/5% CO2 for 18 hrs, 23 nL of compounds dissolved in DMSO, positive controls or DMSO only was transferred to the assay plate by a pintool workstation (Kalypsys, San Diego, CA), followed by addition of 1 […] uL of 1.25uM NKH477 (0.25 uM as final concentration) in assay medium using a Flying Reagent Dispenser (Aurora Discovery, San Diego, CA). The plates were incubated at 37 C and 5% CO2 for 3 hrs. Then 1 uL of LiveBLAzer B/G FRET substrate (Invitrogen, Carlsbad, CA) was added to each well using Bioraptr Flying Reagent Dispenser (FRD, Aurora Discovery, San Diego, CA). The plates were incubated at room temperature for 2 h.
Regarding `O=C(/C=C/c1ccc(O)c(O)c1)O[C@@H](C(=O)O)[C@@H](OC(=O)/C=C/c1ccc(O)c(O)c1)C(=O)O`, the Potency result was “inactive”.

Turning to `COC(=O)c1ccccc1OC`, the Potency result was “inactive”.

Regarding `CC(=O)SCC(CC(=O)c1ccc(C)cc1)C(=O)O` (stereo not given), the Potency result was “inactive”.

Consider `O=c1[nH]c(=O)n([C@H]2C[C@H](O)[C@@H](CO)O2)cc1F`, for which the Potency result was “inactive”.

As to `CC(=O)/C(C)=C/C1C(C)=CCCC1(C)C` (stereo not given), the Potency entry is “inactive”.

Consider `COc1cc(Cl)ccc1Oc1ccc(Cl)cc1Cl`, for which the Potency entry is “inactive”.

`NC(=O)c1c(Cl)cccc1Cl`: the Potency result was “inactive”.

As for `Cc1ccc(C)c([N+](=O)[O-])c1`, the Potency entry was “inactive”.

For `NCCCC(O)(P(=O)(O)O)P(=O)(O)O`, the Potency result was “inactive”.

Turning to `CCc1cc2cc(OC)c(OC)cc2c(Cc2ccccc2)n1`, the Potency entry is “inactive”.

As to `C[C@H]1[C@H](NC(=O)/C(=N/OC(C)(C)C(=O)O)c2csc(N)n2)C(=O)N1S(=O)(=O)O` (stereo in doubt), the Potency result is “inactive”.

Regarding `COc1ccccc1OCC1CNC(=O)O1` (stereo not given), the Potency result was “inactive”.

Regarding `O=S(c1cc(Cl)cc(Cl)c1O)c1cc(Cl)cc(Cl)c1O`, the Potency result was “inactive”.

`CCCOC(OCCC)OCCC`: the Potency entry was “inactive”.

Consider `CN(C)C(C)(C)CO`, for which the Potency entry is “inactive”.

For the compound `CN1CCC(=C2c3ccccc3Sc3ccccc32)CC1`, the Potency entry is “inactive”.

In the case of `COc1cccc(N)c1`, the Potency result is “inactive”.

In the case of `Cn1c(NCCN(CCO)CCCc2ccc([N+](=O)[O-])cc2)cc(=O)n(C)c1=O`, the Potency result was “inactive”.

As for `CCCC/C=C/CCCCO`, the Potency result is “inactive”.

Consider `C[Si](Cl)(c1ccccc1)c1ccccc1`, for which the Potency entry is “inactive”.

For the compound `O=C(O)CO`, the Potency entry is “inactive”.

As to `CC(C)(C)c1ccc(C(=O)O)cc1`, the Potency result is “inactive”.

Consider `CC(C)Nc1ccc(NC(C)C)c2c1C(=O)c1ccccc1C2=O`, for which the Potency entry was “inactive”.

In the case of `CC(=O)SCc1ccco1`, the Potency entry was “inactive”.

Regarding `Nc1cc(Cl)c([N+](=O)[O-])cc1O`, the Potency entry is “inactive”.

Regarding `N[C@@H](CCC(=O)O)C(=O)O`, the Potency result is “inactive”.

As to `CC(C)NCC(O)COc1cccc2[nH]ccc12` (stereo not given), the Potency entry is “inactive”.

With `CC1CCCCN1CCCOC(=O)c1ccc(OC2CCCCC2)cc1` (stereo not given), the Potency entry was “inactive”.

For `CC(CO)(CO)CO`, the Potency entry was “inactive”.

Take `CCCCCCCCNC(C)C(O)c1ccc(SC(C)C)cc1` (stereo not given): the Potency is 23.7 µM (active).

`C[C@@H]1C[C@H]2[C@@H]3C[C@H](F)C4=CC(=O)C=C[C@]4(C)[C@@]3(F)[C@@H](O)C[C@]2(C)[C@@]1(O)C(=O)CO`: the Potency result is “inactive”.

As to `O=C(O)Cc1ccc(Cl)cc1Cl`, the Potency result is “inactive”.

As to `Cc1oc2c(NC(=O)c3c(Cl)cccc3Cl)cccc2c1C(C)(C)O`, the Potency entry is “inactive”.

Turning to `CC(CC(=O)Cl)CC(C)(C)C` (stereo not given), the Potency result was “inactive”.

Turning to `COC(=O)CCCCCCCC(=O)OC`, the Potency result is “inactive”.

Take `O=C1CCCCCCCCCCCCCCO1`: the Potency result was “inactive”.

`O/N=C/C=N/O`: the Potency entry was “inactive”.

Turning to `CCO[C@@H]1O[C@H](C(COCc2ccccc2)OCc2ccccc2)[C@H](OCc2ccccc2)[C@H]1O` (stereo not given in full), the Potency entry is “inactive”.

On to `OCc1cc(C(O)CNCCCCCCOCCCCc2ccccc2)ccc1O` (stereo not given), for which the Potency result was “inactive”.

For `O=C1CCC/C=C\CCCCCCCCCC1`, the Potency entry was “inactive”.
